# Columns and labels:
# Assay type in all cases: functional
# [1] = target: Solute carrier family 2, facilitated glucose transporter member 1 (Homo sapiens) (UniProt P11166); experiment: ST_JUDE_LEISH: Cytotoxicity at 2uM final concentration against transgenic Leishmania Mexicana promastigotes LmGLUT1 that are glucose transport deficient and complemented with the human glucose transporter GLUT1. Activity is measured by DNA content using SYBR green in vitro
# [2] = target: Hexose transporter 1 (Plasmodium falciparum) (UniProt O97467); experiment: ST_JUDE_LEISH: Cytotoxicity at 2uM final concentration against transgenic Leishmania Mexicana promastigotes LmPfHT that are glucose transport deficient and complemented with the Plasmodium falciparum hexose transporter. Activity is measured by DNA content using SYBR green in vitro
# [3] = target: Glucose transporter (Leishmania mexicana) (UniProt O61059); experiment: ST_JUDE_LEISH: Cytotoxicity at 2uM final concentration against transgenic Leishmania Mexicana promastigotes LmGT2 that are glucose transport deficient and complemented with the L. Mexicana glucose transporter 2. Activity is measured by DNA content using SYBR green in vitro
# Chain of Solute carrier family 2, facilitated glucose transporter member 1 (Homo sapiens) (P11166 whole entry): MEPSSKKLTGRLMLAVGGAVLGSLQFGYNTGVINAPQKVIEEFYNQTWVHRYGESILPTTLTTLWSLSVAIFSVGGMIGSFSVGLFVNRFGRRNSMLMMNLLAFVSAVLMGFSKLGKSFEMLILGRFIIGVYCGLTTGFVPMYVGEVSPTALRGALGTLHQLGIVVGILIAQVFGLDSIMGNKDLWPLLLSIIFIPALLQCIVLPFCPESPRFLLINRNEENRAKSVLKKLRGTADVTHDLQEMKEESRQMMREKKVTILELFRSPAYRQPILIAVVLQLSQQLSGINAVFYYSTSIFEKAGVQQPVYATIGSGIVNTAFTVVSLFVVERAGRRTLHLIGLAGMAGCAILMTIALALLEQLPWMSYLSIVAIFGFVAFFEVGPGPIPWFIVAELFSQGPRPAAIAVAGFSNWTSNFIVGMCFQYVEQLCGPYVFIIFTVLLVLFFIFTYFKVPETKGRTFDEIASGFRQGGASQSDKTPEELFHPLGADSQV
SMILES,inhibition [1],inhibition [2],inhibition [3]
CCc1ccc(N2C(=O)C3C(Cc4ccc(OC(C)(C)C)cc4)NC4(C(=O)N(Cc5ccccc5)c5ccc(F)cc54)C3C2=O)cc1 (stereo not drawn),0.6%,-0.02%,-1.06%
NC(=O)c1ccc(C(=O)Nc2cccc(-c3ccc(-c4nc5cc(C(F)(F)F)ccc5[nH]4)cc3)c2)cc1,-2.41%,-0.2%,-2.73%
Cc1onc(-c2c(Cl)cccc2Cl)c1C(=O)N1CCc2cc3nccc(N4CCN5CCC[C@H]5C4)c3cc21,3.46%,4.46%,5.26%
COc1ccc2nccc([C@@H](O)CN3CCC(NCc4nc5ccccc5[nH]4)CC3)c2c1,1.84%,-0.18%,-0.97%
COc1cc2nc(C)nc(Nc3ccc4c(ccn4Cc4ccccc4)c3)c2cc1OC,5.04%,5.91%,5.53%
CC1(C)CNCc2cc(NC(=O)/C=C/c3ccc(Cl)cc3)ccc21,0.41%,-2.52%,2.38%
Cc1ccc(CN2CCN(CC(O)COc3ccc4c(c3)CCC4)CC2)cc1 (stereo not drawn),-0.73%,0.88%,-0.29%
c1ccc(CCNCc2cccc(-c3ccc(CNc4ccc5ncccc5c4)cc3)c2)cc1,4.72%,3.92%,3.8%
O=C(Nc1ccc(N2CCCN(Cc3cccc(F)c3)CC2)cc1)c1ccccc1,0.26%,-0.73%,-0.78%
COc1cc(C)c(C(O)CNC(C)CCc2ccccc2)cc1C (stereo not drawn),2.16%,2.83%,-0.47%
Cc1ccc(CN2CCC(C(=O)Nc3ccc(-c4cc5ccccc5[nH]4)cc3)CC2)o1,17.3%,9.24%,4.6%
COC(=O)c1ccc(OCC(C)NCC(O)c2cccc(C(F)(F)F)c2)cc1 (stereo not drawn),10.7%,8.32%,8.64%
CC(C)CCN1CCC(Oc2ccc(NC(=O)c3ccc(F)cc3)cc2Cl)CC1,-2.57%,-4.4%,0.92%
COc1cc(Cc2cnc(NCCN3CCNCC3)nc2N)ccc1OCc1ccc(C(F)(F)F)cc1,3.49%,4.49%,6.93%
NC(=O)c1sc(-n2cnc3ccccc32)cc1OCc1ccccc1[N+](=O)[O-],8.87%,7.21%,6.48%
CC(C)(C)c1ccc(CN2CCC(CNC(=O)c3cc(-c4ccccc4Cl)cs3)C2)cc1 (stereo not drawn),0.49%,0.05%,1.29%
CCN(CC)CCOc1ccc(Nc2ncc3cc(-c4c(Cl)cccc4Cl)c(=O)n(C)c3n2)cc1,75.8%,83.3%,17.9%
Cc1ccc(NC(=O)c2ccc(NCCCN(C)Cc3ccccc3)c([N+](=O)[O-])c2)cc1F,8.67%,3.73%,2.68%

SMILES,inhibition [1],inhibition [2],inhibition [3]
Cc1ccc(NC(=O)c2ccc(CN3CCCN(Cc4cccc(Cl)c4)CC3)cc2)cc1C,3.09%,3.31%,2.64%
Cc1nc(C)c(-c2ccc(Oc3cccc(OC(F)(F)F)c3)cc2)c(O)c1Cl,2.22%,2.75%,2.84%
CC(C)NCc1ccc(-c2cccc(CN3CCC(c4ccccc4)CC3)c2)c(C(=O)NCC2CCCCC2)c1,7.97%,8.3%,8.2%
CCNc1cc(C(=O)N[C@@H](Cc2ccccc2)[C@H](O)CNCc2cc(C#N)ccc2OC)cc(N2CCCC2=O)c1,9.4%,9.23%,9.67%
CCN(CCCN1CCCCC1)c1cc(C)nc(Nc2cccc(OC(F)(F)F)c2)n1,1.17%,1.62%,2.65%
O=C(Nc1cccc(-c2cccc(-c3nc4ccccc4[nH]3)c2)c1)c1cccnc1,2.95%,2.73%,0.76%
OC(CNCc1ccccc1OCc1ccccc1)c1cc(Br)cs1 (stereo not drawn),3.96%,3.38%,3.82%
CC(=O)/N=C1\N=C(NC(C)=O)NC(C)(C)N1OCCCOc1ccc(Cl)c(Cl)c1,1.53%,1.27%,1.47%
CC(C)CNCc1cccc(-c2ccc(CNc3ccc(C(=O)c4ccccc4)cc3)cc2)c1,1.27%,0.62%,-1.03%
CS(=O)(=O)c1cccc(-c2cnc(N)c3cc(-c4ccc5c(c4)OCO5)ccc23)c1,8.59%,8.33%,7.36%
Cc1cc(CNCCCCCCCNCc2ccc(Cl)cc2)ccc1O,0.64%,3.98%,0.81%
Oc1cc(Nc2ccnc3cc(-c4cccc(CN5CCCCC5)c4)ccc23)c(F)cc1Cl,3.41%,2.51%,2.54%
Cc1cc(Nc2nc(NCc3cccnc3)nc3ccccc23)n[nH]1,8.58%,10.4%,10%
Cc1c(S(=O)(=O)Nc2ccc3ccn(CCN(C)C)c3c2)sc2ccc(Cl)cc12,-0.44%,-0.46%,1.18%
COCc1ccccc1C(=O)NCCOc1cc(C)cc(C)c1,-0.29%,0.17%,-0.46%
CCOC(=O)NCCSC(C)(C)[C@H](NC(=O)[C@H](Cc1cc2ccccc2s1)[C@H](CC)N(O)C=O)C(=O)Nc1nccs1,0.32%,0.28%,-0.04%
OC(c1cccc(OCc2ccccc2)c1)C1CN(CCc2ccccc2)CCC1(O)c1ccccc1 (stereo not drawn),-1.45%,-0.62%,-0.2%
O=C(Nc1cccc(-c2cc3ccccc3[nH]2)c1)C1CCN(Cc2ccccc2O)CC1,10.3%,9.31%,8.56%
